Results reported in PubChem BioAssay (NCATS).
Where “and” joins values, the source holds several entries; their conditions need not be identical. Identical values can stand only once. Inconclusive results are not listed. Calls of active or inactive are those of the source. The call rests on the fitted dose curve; in most records, active means well fitted curve in the direction sought with a large enough effect; inconclusive means small, poorly fitted or top-dose-only effect, or another doubt; inactive means no such curve, though single readings can be large; an effect the other way counts as inactive or inconclusive.

Experiments:
MCC-26 = assay: qHTS assay to identify novel small-molecules to repurpose for Merkel cell carcinoma treatment (AID 1296009); conditions: MCC and control cell lines, CellTiter-Glo viability, 72 h; series mostly up to 46 µM; further: nearly all actives have a fitted effect of over 60% in size
Procedure, shortened: (§1)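 After compound transfer in DMSO, plates were kept 72 hr at 37 degree celsius. Luminescent ATP signal from CellTiter-Glo served as viability measure, normalized against DMSO and no-cell controls.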

MKL-1 = assay: as above; conditions: MCC and control cell lines, CellTiter-Glo viability, 72 h; series mostly up to 46 µM
Procedure, shortened: as §1

MKL-2 = assay: as above; conditions: MCC and control cell lines, CellTiter-Glo viability, 72 h; series mostly up to 46 µM
Procedure, shortened: as §1

UISO = assay: as above; conditions: MCC and control cell lines, CellTiter-Glo viability, 72 h; series mostly up to 46 µM
Procedure, shortened: as §1

WaGa = assay: as above; conditions: MCC and control cell lines, CellTiter-Glo viability, 72 h; series mostly up to 46 µM
Procedure, shortened: as §1

C33A = assay: Primary qHTS to identify gynecologic anti-cancer compounds using libraries of approved drugs and bioactive compounds (AID 1345084); conditions: Gynecologic cancer cell panel viability, ATPlite luminescence, 48 h; series mostly up to 57.5 µM; further: nearly all actives have a fitted effect of over 55% in size
Procedure, shortened: (§2)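 Cytotoxicity screen measuring ATP content by luciferase luminescence. Each compound is applied at five concentrations for 48 h at 37 C with 5% CO2.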

CAOV3 = assay: as above; conditions: Gynecologic cancer cell panel viability, ATPlite luminescence, 48 h; series mostly up to 57.5 µM
Procedure, shortened: as §2

CASKI = assay: as above; conditions: Gynecologic cancer cell panel viability, ATPlite luminescence, 48 h; series mostly up to 57.5 µM
Procedure, shortened: as §2

Es-2 = assay: as above; conditions: Gynecologic cancer cell panel viability, ATPlite luminescence, 48 h; series mostly up to 57.5 µM
Procedure, shortened: as §2

HeLa = assay: as above; conditions: Gynecologic cancer cell panel viability, ATPlite luminescence, 48 h; series mostly up to 57.5 µM
Procedure, shortened: as §2

Hek293T = assay: as above; conditions: Gynecologic cancer cell panel viability, ATPlite luminescence, 48 h, control line for the selectivity index; series mostly up to 57.5 µM
Procedure, shortened: as §2

JEG-3 = assay: as above; conditions: Gynecologic cancer cell panel viability, ATPlite luminescence, 48 h; series mostly up to 57.5 µM
Procedure, shortened: as §2

OV90 = assay: as above; conditions: Gynecologic cancer cell panel viability, ATPlite luminescence, 48 h; series mostly up to 57.5 µM
Procedure, shortened: as §2

PA-1 = assay: as above; conditions: Gynecologic cancer cell panel viability, ATPlite luminescence, 48 h; series mostly up to 57.5 µM
Procedure, shortened: as §2

Tov-21-G = assay: as above; conditions: Gynecologic cancer cell panel viability, ATPlite luminescence, 48 h; series mostly up to 57.5 µM
Procedure, shortened: as §2

Tov112D = assay: as above; conditions: Gynecologic cancer cell panel viability, ATPlite luminescence, 48 h; series mostly up to 57.5 µM
Procedure, shortened: as §2

[1] = Drug repurposing screens with cells derived from glioblastoma tumor samples (AID 1345199); conditions: GBM patient neurospheres viability, ATP luminescence, 48 h; further: nearly all actives have a fitted effect of over 40% in size
Procedure, shortened: (§3)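 Four patient lines of CD133+ GBM neurospheres were screened at several concentrations; hits were retested in those lines plus three slower-growing GBM lines, using 48-hour treatment and ATP-based viability.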

astro = assay: as above; conditions: viability, ATP luminescence, 48 h; series mostly up to 45.9 µM
Procedure, shortened: as §3

SKOV3 = assay: Primary qHTS to identify gynecologic anti-cancer compounds using libraries of approved drugs and bioactive compounds (AID 1345084); conditions: Gynecologic cancer cell panel viability, ATPlite luminescence, 48 h; series mostly up to 57.5 µM; further: nearly all actives have a fitted effect of over 55% in size
Procedure, shortened: as §2

[2] = at 45.9 µM (top of the series), tumour line B
[3] = at 45.9 µM (top of the series), tumour line D
[4] = at 46 µM (top of the series), tumour line A
[5] = at 46.1 µM (top of the series), tumour line C
On the % scale 0 is the no-effect control and ±100 the full control effect.

COc1ccc(S(=O)(=O)Nc2nnc(CC(C)C)s2)cc1
inactive: Potency (MCC-26) | Potency (MKL-1) | Potency (MKL-2) | Potency (UISO) | Potency (WaGa) | Potency (C33A) | Potency (CAOV3) | Potency (CASKI) | Potency (Es-2) | Potency (HeLa) | Potency (Hek293T) | Potency (JEG-3) | Potency (OV90) | Potency (PA-1) | Potency (Tov-21-G) | Potency (Tov112D) | activity, negative = cell killing [1, 2] -4.51% and -11.1% | activity, negative = cell killing [1, 3] -10.6% and 2.66% | activity, negative = cell killing [1, 4] -18% | activity, negative = cell killing [1, 5] -23.9% | Potency (astro)

O=C(O)CN1C(=O)c2cccc3cccc(c23)C1=O
inactive: Potency (MCC-26) | Potency (MKL-1) | Potency (MKL-2) | Potency (UISO) | Potency (WaGa) | Potency (C33A) | Potency (CASKI) | Potency (Es-2) | Potency (HeLa) | Potency (Hek293T) | Potency (JEG-3) | Potency (OV90) | Potency (PA-1) | Potency (SKOV3) | Potency (Tov-21-G) | Potency (Tov112D) | activity, negative = cell killing [1, 2] -8.91% | activity, negative = cell killing [1, 3] -13.3% | activity, negative = cell killing [1, 4] -27.1% | activity, negative = cell killing [1, 5] -19.2% | Potency (astro)

NC(=O)c1ncn([C@@H]2O[C@H](CO)[C@@H](O)[C@H]2O)c1N
inactive: Potency (MCC-26) | Potency (MKL-1) | Potency (MKL-2) | Potency (UISO) | Potency (WaGa) | Potency (C33A) | Potency (CAOV3) | Potency (CASKI) | Potency (Es-2) | Potency (HeLa) | Potency (Hek293T) | Potency (JEG-3) | Potency (OV90) | Potency (PA-1) | Potency (SKOV3) | Potency (Tov-21-G) | Potency (Tov112D) | Potency (astro)

C[C@H](NC(CCc1ccccc1)C(=O)O)C(=O)N1CCC[C@H]1C(=O)O (stereo partly drawn)
inactive: Potency (MCC-26) | Potency (MKL-1) | Potency (MKL-2) | Potency (UISO) | Potency (WaGa) | Potency (C33A) | Potency (CAOV3) | Potency (CASKI) | Potency (HeLa) | Potency (Hek293T) | Potency (JEG-3) | Potency (OV90) | Potency (PA-1) | Potency (SKOV3) | Potency (Tov-21-G) | Potency (Tov112D) | activity, negative = cell killing [1, 2] -5.92% | activity, negative = cell killing [1, 3] 1.9% | activity, negative = cell killing [1, 4] -1.54% | activity, negative = cell killing [1, 5] -2.05% | Potency (astro)

CC1(C)[C@@H]2CC[C@@]1(C)C(=O)C2
inactive: Potency (MCC-26) | Potency (MKL-1) | Potency (MKL-2) | Potency (UISO) | Potency (WaGa) | Potency (C33A) | Potency (CAOV3) | Potency (CASKI) | Potency (Es-2) | Potency (HeLa) | Potency (Hek293T) | Potency (JEG-3) | Potency (OV90) | Potency (PA-1) | Potency (SKOV3) | Potency (Tov-21-G) | Potency (Tov112D) | Potency (astro)

CCN(CC)C(=O)Nc1ccc(OCC(O)CNC(C)(C)C)c(C(C)=O)c1 (stereo not drawn)
inactive: Potency (MCC-26) | Potency (MKL-1) | Potency (MKL-2) | Potency (UISO) | Potency (WaGa) | Potency (C33A) | Potency (CAOV3) | Potency (CASKI) | Potency (Es-2) | Potency (HeLa) | Potency (Hek293T) | Potency (JEG-3) | Potency (OV90) | Potency (PA-1) | Potency (SKOV3) | Potency (Tov-21-G) | Potency (Tov112D) | Potency (astro)

Cc1cc(CC(=O)O)n(C)c1C(=O)c1ccc(Cl)cc1
inactive: Potency (MCC-26) | Potency (MKL-1) | Potency (MKL-2) | Potency (UISO) | Potency (WaGa) | Potency (C33A) | Potency (CAOV3) | Potency (CASKI) | Potency (Es-2) | Potency (HeLa) | Potency (Hek293T) | Potency (JEG-3) | Potency (OV90) | Potency (PA-1) | Potency (SKOV3) | Potency (Tov-21-G) | Potency (Tov112D) | activity, negative = cell killing [1, 2] -19.5% and -0.106% | activity, negative = cell killing [1, 3] -15.6% and -2.2% | activity, negative = cell killing [1, 5] -19.2% and -21.6% | Potency (astro)

O=C1c2c(O)cccc2Cc2cccc(O)c21
inactive: Potency (MCC-26) | Potency (MKL-1) | Potency (MKL-2) | Potency (UISO) | Potency (WaGa) | Potency (C33A) | Potency (CAOV3) | Potency (CASKI) | Potency (Es-2) | Potency (HeLa) | Potency (Hek293T) | Potency (JEG-3) | Potency (OV90) | Potency (PA-1) | Potency (SKOV3) | Potency (Tov-21-G) | Potency (Tov112D) | activity, negative = cell killing [1, 2] -7.97% | activity, negative = cell killing [1, 4] -24.5% | activity, negative = cell killing [1, 5] -8.57% | Potency (astro)

CCCOC(=O)c1ccccc1
inactive: Potency (MCC-26) | Potency (MKL-1) | Potency (MKL-2) | Potency (UISO) | Potency (WaGa) | Potency (C33A) | Potency (CASKI) | Potency (Es-2) | Potency (HeLa) | Potency (Hek293T) | Potency (JEG-3) | Potency (OV90) | Potency (PA-1) | Potency (SKOV3) | Potency (Tov-21-G) | Potency (Tov112D) | activity, negative = cell killing [1, 2] -11.5% | activity, negative = cell killing [1, 3] 1.56% | activity, negative = cell killing [1, 4] -26.7% | activity, negative = cell killing [1, 5] -15.4% | Potency (astro)

O=C1NC(=O)[C@@]2(CCOc3ccc(F)cc32)N1
inactive: Potency (MCC-26) | Potency (MKL-1) | Potency (MKL-2) | Potency (UISO) | Potency (WaGa) | Potency (C33A) | Potency (CASKI) | Potency (Es-2) | Potency (HeLa) | Potency (Hek293T) | Potency (JEG-3) | Potency (OV90) | Potency (PA-1) | Potency (SKOV3) | Potency (Tov-21-G) | Potency (Tov112D) | activity, negative = cell killing [1, 2] -4.87% | activity, negative = cell killing [1, 3] 4.44% | activity, negative = cell killing [1, 4] -16.6% | activity, negative = cell killing [1, 5] -0.68% | Potency (astro)

O=C1NS(=O)(=O)c2ccccc21
inactive: Potency (MCC-26) | Potency (MKL-1) | Potency (MKL-2) | Potency (UISO) | Potency (WaGa) | Potency (C33A) | Potency (CAOV3) | Potency (CASKI) | Potency (Es-2) | Potency (HeLa) | Potency (Hek293T) | Potency (JEG-3) | Potency (OV90) | Potency (PA-1) | Potency (SKOV3) | Potency (Tov-21-G) | Potency (Tov112D) | activity, negative = cell killing [1, 2] -3.37% | activity, negative = cell killing [1, 3] -3.92% | activity, negative = cell killing [1, 4] -6.92% | activity, negative = cell killing [1, 5] -6.41% | Potency (astro)
